Laboratory results: PubChem BioAssay (Tox21)
Values joined by “and” are separate entries in the source; they are usually repeats but may differ in a detail not shown here. Equal entries are not always repeated. Results filed as inconclusive are left out. A call without a number means that no potency is given here. Some compounds were tested as several samples or in several runs, with calls that do not always agree. Active and inactive are the calls of the source. Unless noted, calls come from the whole dose curve; as a rule, active = well fitted curve in the direction sought with a large enough effect in the repeat runs; inconclusive = weak or mixed curves; inactive = no such curve, though single readings can be large; an effect the other way counts as inactive or inconclusive. Starred links: 1 amine or outer side, 2 acyl side, 3 side chain; linkers in the order of their positions; H or OH if unused. Positions of bridges follow the written chain, without caps; N, C: chain ends. Non-standard residues stand in square brackets, D forms with d. Residues, ends and D or L forms follow the SMILES beside them. Chains are numbered I, II in the order given. Actinocin(9to1) = Cc1c2oc3c(C)ccc(C(=O)[*:1])c3nc-2c(C(=O)[*:2])c(N)c1=O; NMeV = CN[C@H](C(=O)O)C(C)C; Sar = CNCC(=O)O

Key:
[1] = target: Estrogen receptor beta (Homo sapiens) (UniProt Q92731); experiment: qHTS assay to identify small molecule agonists of the estrogen receptor beta (ER-beta) signaling pathway (AID 1259377; active = well fitted activation curve with a large enough effect in the signal ratio in the repeat runs, not every such curve was filed as active; the % refers to the signal ratio)
In short: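 Agonist mode cell assay in GripTite HEK293T cells expressing an ER-beta fusion that drives beta-lactamase from an Upstream Activator Sequence; 16 hr compound exposure at 37C, then 2 h LiveBLAzer B/G FRET substrate at room temperature, fluorescence read-out.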

[2] = target: Estrogen receptor beta (Homo sapiens) (UniProt Q92731); experiment: qHTS assay to identify small molecule antagonists of the estrogen receptor beta (ER-beta) signaling pathway (AID 1259378; active = well fitted inhibition curve with a large enough effect in the signal ratio in the repeat runs, not every such curve was filed as active; the % refers to the signal ratio; note: potency is the fitted concentration of half-maximal effect)
In short: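 ER-beta-UAS-bla HEK293T (GripTite) cells in 2% charcoal-stripped FBS medium were preincubated 6 hr at 37C, dosed with compound, then stimulated with 1 nM E2 (final) for 16 hr; beta-lactamase reporter read by B/G FRET fluorescence after 2 hr substrate loading.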

[3] = qHTS assay to identify small molecule agonists of the androgen receptor (AR) signaling pathway in the presence of an antagonist - cell viability counter screen (AID 1259379); note: nearly all actives have a fitted effect of over 25% in size; note: potency is the fitted concentration of half-maximal effect;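 for activity change, negative = cytotoxicity: MDA-kb2 human breast cancer cells carrying an MMTV luciferase reporter; series mostly up to about 92 µM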
In short: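 In MDA-kb2 cells (human breast carcinoma, MMTV-luciferase), compounds at 15 concentrations plus 3.0uM nilutamide; 16 hr, 37C, 0% CO2; CellTiter-Fluor fluorescence read for viability.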

[4] = qHTS assay to identify small molecule agonists of the estrogen receptor beta (ER-beta) signaling pathway - cell viability counter screen (AID 1259380); note: nearly all actives have a fitted effect of over 30% in size; note: potency is the fitted concentration of half-maximal effect
In short: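 Viability of ER-beta-UAS-bla HEK293T cells was determined by CellTiter-Glo luminescence following 16 hr treatment with test compounds at 37C.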

[5] = qHTS assay to identify small molecule antagonists of the estrogen receptor beta (ER-beta) signaling pathway - cell viability counter screen (AID 1259382); note: nearly all actives have a fitted effect of over 55% in size; note: potency is the fitted concentration of half-maximal effect; for activity change, negative = cytotoxicity: series mostly up to about 92 µM
In short: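 Tox21 10K library tested in qHTS format on ER-beta-bla HEK293T cells stimulated with 1nM E2; 16 hr treatment at 37C. Same-well CellTiter-Glo luminescence served as the cell viability measure.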

[6] = target: Estrogen receptor (Homo sapiens) (UniProt P03372); experiment: qHTS assay to identify small molecule agonists of the estrogen receptor alpha (ER-alpha) signaling pathway in the presence of an antagonist (AID 1259383; calls by dose curve; note: top concentration of the series differs between compounds; nearly all actives have a fitted effect of over 15% in size)
In short: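 In VM7Luc4E2 cells, 4,000 per well, compounds at 15 concentrations were co-incubated 22hr at 37C with 10.0nM final ICI-182,780. Luminescence from the stably transfected 4×ERE-luciferase reporter was recorded 30min after ONE-Glo addition.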

[7] = qHTS assay to identify small molecule agonists or antagonists of the thyroid stimulating hormone receptor (TSHR) signaling pathway - wild type cell line counter screen (AID 1259384; calls by dose curve)
In short: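 Wild-type HEK293 cells were plated 18 h at 37 C/5% CO2, pin-dosed with compound plus Ro20-1724 medium, held 30 min at room temperature, then given cAMP-d2 and anti-cAMP-cryptate; fluorescence was read after 1 h. Fifteen concentrations, triplicate.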

[8] = target: Thyrotropin receptor (Homo sapiens) (UniProt P16473); experiment: qHTS assay to identify small molecule antagonists of the thyroid stimulating hormone receptor (TSHR) signaling pathway (AID 1259385; calls by dose curve; note: nearly all actives have a fitted effect of over 20% in size)
In short: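 TSHR-HEK293 cells were plated and held 18 h at 37C/5% CO2, then given compound plus Ro20-1724 and stimulated with TSH at 1.5 ng/mL final. After 30 min at room temperature, cAMP was detected with cAMP-d2/anti-cAMP-cryptate (1 h) by fluorescence.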

[9] = target: Progesterone receptor (Homo sapiens) (UniProt P06401); experiment: qHTS assay to identify small molecule agonists of the progesterone receptor (PR) signaling pathway (AID 1346784; calls by dose curve; note: nearly all actives have a fitted effect of over 30% in size; note: potency is the fitted concentration of half-maximal effect)
In short: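 Cells (PR-UAS-bla HEK 293T, GripTite) were plated in assay medium containing 2% charcoal-stripped FBS and incubated 6 hr. Test compounds in DMSO were added for 16 hr at 37C. FRET substrate was then loaded for 2 hr at room temperature before fluorescence reading.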

[10] = qHTS assay to identify small molecule agonists of the estrogen receptor alpha (ER-alpha) signaling pathway in the presence of an antagonist - cell viability counter screen (AID 1259386);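 note: series mostly up to about 92 µM; cells exposed to compounds for 22 h at 37 °C before the viability read; nearly all actives have a fitted effect of over 30% in size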
In short: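 Fluorescent CellTiter-Fluor viability signal from VM7Luc4E2 cells, with the reagent added during the final hour of a 22hr compound exposure at 37C in the presence of 10.0nM ICI-182,780.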

Chain of Progesterone receptor (Homo sapiens) (P06401 whole entry, looked up): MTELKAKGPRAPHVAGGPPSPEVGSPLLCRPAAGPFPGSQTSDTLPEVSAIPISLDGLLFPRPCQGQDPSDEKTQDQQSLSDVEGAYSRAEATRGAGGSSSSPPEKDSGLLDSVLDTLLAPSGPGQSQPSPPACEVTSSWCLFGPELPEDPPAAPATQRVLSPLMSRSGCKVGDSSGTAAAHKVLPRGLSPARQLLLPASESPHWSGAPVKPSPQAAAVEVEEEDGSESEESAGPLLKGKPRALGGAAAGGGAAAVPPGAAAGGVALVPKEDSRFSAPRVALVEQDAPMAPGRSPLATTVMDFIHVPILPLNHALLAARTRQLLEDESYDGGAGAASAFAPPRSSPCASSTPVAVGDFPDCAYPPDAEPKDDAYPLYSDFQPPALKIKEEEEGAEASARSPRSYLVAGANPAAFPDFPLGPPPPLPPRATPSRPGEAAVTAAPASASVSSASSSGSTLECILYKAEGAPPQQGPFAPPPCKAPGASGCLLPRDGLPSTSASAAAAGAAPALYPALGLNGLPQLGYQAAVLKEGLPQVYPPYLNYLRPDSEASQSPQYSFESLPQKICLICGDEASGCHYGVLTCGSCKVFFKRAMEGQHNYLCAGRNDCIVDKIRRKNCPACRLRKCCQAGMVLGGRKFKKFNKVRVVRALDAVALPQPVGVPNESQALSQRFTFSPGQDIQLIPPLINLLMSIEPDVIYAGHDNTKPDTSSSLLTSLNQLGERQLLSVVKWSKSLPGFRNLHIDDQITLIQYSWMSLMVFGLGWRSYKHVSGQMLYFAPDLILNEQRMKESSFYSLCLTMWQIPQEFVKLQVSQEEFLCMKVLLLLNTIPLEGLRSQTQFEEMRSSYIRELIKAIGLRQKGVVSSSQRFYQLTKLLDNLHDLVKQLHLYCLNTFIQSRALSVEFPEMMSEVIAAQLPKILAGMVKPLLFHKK
Chain of Thyrotropin receptor (Homo sapiens) (P16473 whole entry, looked up): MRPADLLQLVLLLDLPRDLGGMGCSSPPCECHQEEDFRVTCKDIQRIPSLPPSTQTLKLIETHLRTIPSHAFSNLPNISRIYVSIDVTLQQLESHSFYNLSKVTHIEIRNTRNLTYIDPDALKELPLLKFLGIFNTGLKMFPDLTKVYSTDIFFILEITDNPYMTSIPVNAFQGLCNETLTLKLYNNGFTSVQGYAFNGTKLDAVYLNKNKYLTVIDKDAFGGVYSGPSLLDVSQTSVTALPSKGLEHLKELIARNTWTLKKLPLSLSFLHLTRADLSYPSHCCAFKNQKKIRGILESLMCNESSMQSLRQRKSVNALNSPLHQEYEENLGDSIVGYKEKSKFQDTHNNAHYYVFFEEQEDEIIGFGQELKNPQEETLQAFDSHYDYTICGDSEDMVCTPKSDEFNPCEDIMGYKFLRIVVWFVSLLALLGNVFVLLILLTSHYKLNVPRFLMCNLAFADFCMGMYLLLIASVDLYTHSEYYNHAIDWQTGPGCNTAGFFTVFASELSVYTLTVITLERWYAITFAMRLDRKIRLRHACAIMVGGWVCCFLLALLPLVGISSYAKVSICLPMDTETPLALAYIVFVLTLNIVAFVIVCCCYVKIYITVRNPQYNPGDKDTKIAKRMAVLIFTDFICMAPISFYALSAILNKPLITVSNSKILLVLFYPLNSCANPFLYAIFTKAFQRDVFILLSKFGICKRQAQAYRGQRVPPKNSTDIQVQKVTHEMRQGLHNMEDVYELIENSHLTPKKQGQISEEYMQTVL
Chain of Estrogen receptor (Homo sapiens) (P03372 whole entry, looked up): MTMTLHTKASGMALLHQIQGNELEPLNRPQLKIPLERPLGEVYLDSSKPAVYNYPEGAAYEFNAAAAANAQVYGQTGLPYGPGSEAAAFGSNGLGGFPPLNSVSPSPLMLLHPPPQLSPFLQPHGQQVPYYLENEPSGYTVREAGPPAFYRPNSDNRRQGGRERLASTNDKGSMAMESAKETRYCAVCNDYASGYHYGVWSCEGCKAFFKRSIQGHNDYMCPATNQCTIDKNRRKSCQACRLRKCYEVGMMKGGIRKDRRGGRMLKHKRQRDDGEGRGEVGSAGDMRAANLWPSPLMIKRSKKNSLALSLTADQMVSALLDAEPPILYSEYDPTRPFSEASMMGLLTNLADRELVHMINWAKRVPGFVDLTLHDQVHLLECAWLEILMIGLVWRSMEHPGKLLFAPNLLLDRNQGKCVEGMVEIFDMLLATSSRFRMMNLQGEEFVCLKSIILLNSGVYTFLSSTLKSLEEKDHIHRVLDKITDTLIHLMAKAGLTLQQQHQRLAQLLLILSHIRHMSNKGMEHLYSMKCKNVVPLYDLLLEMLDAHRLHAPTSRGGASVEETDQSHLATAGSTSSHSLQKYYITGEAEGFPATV
Chain of Estrogen receptor beta (Homo sapiens) (Q92731 whole entry, looked up, the tested form may be a part): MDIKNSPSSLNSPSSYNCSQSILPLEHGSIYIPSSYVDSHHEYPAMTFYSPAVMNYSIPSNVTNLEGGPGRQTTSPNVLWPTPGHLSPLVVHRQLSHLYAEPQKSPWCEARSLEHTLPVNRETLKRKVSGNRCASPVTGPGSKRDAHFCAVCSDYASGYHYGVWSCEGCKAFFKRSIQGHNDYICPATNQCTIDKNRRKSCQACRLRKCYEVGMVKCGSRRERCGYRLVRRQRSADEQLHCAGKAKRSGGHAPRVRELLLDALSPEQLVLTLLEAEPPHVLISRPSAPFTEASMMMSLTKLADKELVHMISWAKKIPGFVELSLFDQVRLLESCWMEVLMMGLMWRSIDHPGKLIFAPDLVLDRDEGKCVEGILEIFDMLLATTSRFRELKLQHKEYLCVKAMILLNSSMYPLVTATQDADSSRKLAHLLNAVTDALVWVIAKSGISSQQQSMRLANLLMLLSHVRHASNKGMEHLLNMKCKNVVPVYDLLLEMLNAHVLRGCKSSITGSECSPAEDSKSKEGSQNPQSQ

Row | SMILES | outcome [1] | Potency [2] | Potency [3] | Potency [4] | Potency [5] | Potency [6] | Potency [7] | Potency [8] | Potency [9] | activation [1] | activity, negative = inhibition [2] | activity change, negative = cytotoxicity [3] | activity change, negative = cytotoxicity [4] | activity change, negative = cytotoxicity [5] | activation [6] | cAMP activity change [7] | Potency [10]
1 | Cc1cccc([N+](=O)[O-])c1C(=O)O | inactive | inactive | inactive | inactive | inactive | inactive | inactive | inactive | inactive |  |  |  |  |  |  |  | 
2 | Cc1cccc(O)c1C | inactive | inactive | inactive | inactive | inactive | inactive | inactive | inactive | 24.2 µM (active) and inactive |  |  |  |  |  |  |  | 
3 | CCCCCCCCCCCCCCCCCl |  |  |  |  |  |  |  |  | 3.84 µM (active) | 1.06% [at 19 µM] (inactive) | 9.46% [at 19 µM] (inactive) | 1.7% [at 19 µM] (inactive) | 3.21% [at 19 µM] (inactive) | 3.31% [at 19 µM] (inactive) | -0.0791% [at 19 µM] (inactive) | 0.656% [at 18.9 µM, stronger effect = higher value] (inactive) | 
4 | CC(C)(C)c1ccc(O)c(C(C)(C)C)c1 | inactive | inactive | inactive | 48.4 µM (active) and 54.5 µM (active) | 60.9 µM (active) | inactive |  | inactive | inactive |  |  |  |  |  |  |  | inactive
5 | CCC(=O)/C=C/C1C(C)=CCCC1(C)C (configuration not stated) | inactive | inactive | inactive | inactive | inactive |  | inactive | inactive | inactive |  |  |  |  |  |  |  | inactive
6 | CCCCOCCOC(=O)c1ccccc1C(=O)OCCOCCCC | inactive | inactive | inactive | inactive | inactive | inactive |  |  | inactive |  |  |  |  |  |  |  | inactive
7 | CC(=O)OCC1=C(C(=O)O)N2C(=O)[C@@H](NC(=O)Cc3cccs3)[C@H]2SC1 | inactive | inactive | inactive | inactive | inactive |  | inactive | inactive | inactive |  |  |  |  |  |  |  | inactive
8 | Clc1ccc2c(c1)C(N1CCNCC1)=Nc1ccccc1O2 | inactive | inactive | 61.1 µM (active) and 29.8 µM (active) | 30.6 µM (active) and 23.7 µM (active) | inactive | inactive | inactive | inactive |  |  |  |  |  |  |  |  | inactive
9 | CC(=O)Nc1ccc(C(=O)CCl)cc1 | inactive | inactive | 54.5 µM (active) | inactive | inactive |  | inactive | inactive | inactive |  |  |  |  |  |  |  | inactive
10 | C=CS(=O)(=O)O | inactive | inactive | inactive | inactive | inactive | inactive | inactive | inactive | inactive |  |  |  |  |  |  |  | inactive
11 | CC(C)(C)c1cc(C(C)(C)C)c(O)c(C(C)(C)C)c1 | inactive | inactive | inactive | inactive and 48.6 µM (active) | inactive | inactive | inactive | inactive | inactive |  |  |  |  |  |  |  | 
12 | O=C1NCC2(CCN(CCc3ccccc3)CC2)O1 | inactive | inactive | inactive | inactive | inactive | inactive | inactive |  | inactive |  |  |  |  |  |  |  | inactive
13 | CC(C)(O)CCC(C)(C)O | inactive | inactive | inactive | inactive | inactive | inactive | inactive | inactive | inactive |  |  |  |  |  |  |  | inactive
14 | C=C(C)C(=O)O | inactive | inactive | inactive | inactive | inactive | inactive |  |  |  |  |  |  |  |  |  |  | inactive
15 | CC(=O)OCCOCCOCCOC(C)=O | inactive | inactive | inactive | inactive | inactive | inactive |  | inactive | inactive |  |  |  |  |  |  |  | inactive
16 | c1cnc2cc3c(cc2n1)C1CNCC3C1 | inactive | inactive | inactive | inactive | inactive | inactive |  |  | inactive |  |  |  |  |  |  |  | inactive
17 | Cc1c2oc3c(C)ccc(C(=O)N[C@@H]4C(=O)N[C@H](C(C)C)C(=O)N5CCC[C@H]5C(=O)N(C)CC(=O)N(C)[C@@H](C(C)C)C(=O)O[C@@H]4C)c3nc-2c(C(=O)N[C@@H]2C(=O)N[C@H](C(C)C)C(=O)N3CCC[C@H]3C(=O)N(C)CC(=O)N(C)[C@@H](C(C)C)C(=O)O[C@@H]2C)c(N)c1=O (I: T[dV]P[Sar][NMeV] / II: T[dV]P[Sar][NMeV]; ester I:1-I:C, II:1-II:C; linker I:N-II:N via Actinocin(9to1)) | inactive | 0.0266 µM (active) | 10.6 µM (active) | inactive | inactive | inactive |  |  | inactive |  |  |  |  |  |  |  | 
18 | CC(C)(C)c1ccccc1 | inactive | inactive | inactive | inactive | inactive |  | inactive | inactive | inactive |  |  |  |  |  |  |  | inactive
19 | CC(C(O)c1ccc(O)cc1)N1CCC(Cc2ccccc2)CC1 (configuration not stated) | inactive | inactive | inactive | inactive | inactive | inactive |  |  |  |  |  |  |  |  |  |  | inactive
20 | O=C(O)c1cc(Cl)cc(Cl)c1 | inactive | inactive | inactive | inactive | inactive | inactive |  | inactive | inactive |  |  |  |  |  |  |  | 
